Where a name gives a salt, the structure may show the parent alone. ± gives the standard deviation of the averaged measurements.
Test system: E. coli TESEC Alr+ wild-type control
Assay: growth (OD600 after 10 h); higher = more growth (less inhibition)
Details: compound 0.1 mM; raw OD600 reference: median of DMSO wells 0.49, cell-free background 0.052
Procedure: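 TESEC Mtb Alr E. coli (ΔaraC ΔtolC ΔentC Δalr ΔdadX, arabinose-inducible Mtb Alr) or the Alr+ wild-type control strain, grown in defined M9-fructose medium without D-alanine in 96-well plates with Prestwick library compounds at 0.1 mM and 1% DMSO. Low Alr induction is 0.1 µM arabinose and high induction is 10 mM arabinose.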

SMILES | growth
COc1ccc(OC)c(C(O)CNC(=O)CN)c1 (stereo not given) [Midodrine hydrochloride] | 0.482 ± 0.043
CCCN(CCC)C(=O)C(CCC(=O)O)NC(=O)c1ccccc1 (stereo not given) [Proglumide] | 0.477 ± 0.079
CN1[C@@H]2CC[C@H]1C[C@@H](OC(=O)c1c[nH]c3ccccc13)C2 [Tropisetron HCl] | 0.53 ± 0.08
CO[C@@H]1[C@@H](OC(N)=O)[C@@H](O)[C@H](Oc2ccc3c(O)c(NC(=O)c4ccc(O)c(CC=C(C)C)c4)c(=O)oc3c2C)OC1(C)C [Novobiocin sodium salt] | 0.0556 ± 0.0007
COc1ccccc1N1CCN(CC(O)COc2cccc3ccccc23)CC1 (stereo not given) [Naftopidil dihydrochloride] | 0.0532 ± 0.0005
Nc1nc(=O)c2c([nH]1)NC[C@@H](CNc1ccc(C(=O)N[C@@H](CCC(=O)O)C(=O)O)cc1)N2C=O [Folinic acid calcium salt] | 0.567 ± 0.12
CN1CCN(C2=Nc3ccccc3Oc3ccc(Cl)cc32)CC1 [Loxapine succinate] | 0.399 ± 0.0093
Cc1cccc(C)c1OCC(C)N (stereo not given) [Mexiletine hydrochloride] | 0.399 ± 0.005
CCCC1C(=O)N2C(N(C)C)=Nc3ccc(C)cc3N2C1=O (stereo not given) [Azapropazone] | 0.483 ± 0.02
O=C1c2cccc(O)c2C(=O)c2c(O)cccc21 [1,8-Dihydroxyanthraquinone] | 0.383 ± 0.011
Cc1cnc(NC(=O)C2=C(O)c3ccccc3S(=O)(=O)N2C)s1 [Meloxicam] | 0.461 ± 0.023
Cc1onc(-c2ccccc2)c1-c1ccc(S(N)(=O)=O)cc1 [Valdecoxib] | 0.388 ± 0.027
C[C@@H]1C[C@H]2[C@@H]3C[C@H](F)C4=CC(=O)C=C[C@]4(C)[C@@]3(F)[C@@H](O)C[C@]2(C)[C@@]1(O)C(=O)COC(=O)C(C)(C)C [Flumethasone pivalate] | 0.521 ± 0.057
CN1CCCN=C1/C=C/c1cccc(O)c1 [Oxantel pamoate] | 0.496 ± 0.038
O=c1[nH]c(=O)n([C@H]2C[C@H](O)[C@@H](CO)O2)cc1F [Floxuridine] | 0.356 ± 0.0098
COc1ccccc1N1CCN(CCCNc2cc(=O)n(C)c(=O)n2C)CC1 [Urapidil hydrochloride] | 0.713 ± 0.029
CC1=C(C(=O)O)N2C(=O)[C@@H](NC(=O)[C@H](N)c3ccc(O)cc3)[C@H]2SC1 [Cefadroxil] | 0.606 ± 0.045
c1ccc(CN(CC2=NCCN2)c2ccccc2)cc1 [Antazoline hydrochloride] | 0.5 ± 0.083
COc1cc(-c2ccc(=O)[nH]n2)ccc1OC(F)F [Zardaverine] | 0.442 ± 0.044
CC1CC(OC(=O)C(O)c2ccccc2)CC(C)(C)N1C (stereo not given) [Eucatropine hydrochloride] | 0.444 ± 0.029

SMILES | growth
CN(C)CCOC(c1ccccc1)c1ccccc1.Cn1c(=O)c2[nH]c(Cl)nc2n(C)c1=O [Dimenhydrinate] | 0.53 ± 0.059
CC(C)(C)NCC(O)c1cc(O)cc(O)c1 (stereo not given) [Terbutaline hemisulfate] | 0.504 ± 0.051
O=C(Nc1cccc2c(=O)cc(-c3nnn[nH]3)oc12)c1ccc(OCCCCc2ccccc2)cc1 [Pranlukast] | 0.46 ± 0.0055
CC(NCCc1ccc(O)cc1)C(O)c1ccc(O)cc1 (stereo not given) [Ritodrine hydrochloride] | 0.56 ± 0.074
OCc1cc(C(O)CNCCCCCCOCCCCc2ccccc2)ccc1O (stereo not given) [Salmeterol] | 0.399 ± 0.032
Nc1c2ccccc2nc2ccccc12 [Aminacrine] | 0.0507 ± 0.00067
O=C1c2c(O)cccc2Cc2cccc(O)c21 [Anthralin] | 0.339 ± 0.015
Cc1nccn1CC1CCc2c(c3ccccc3n2C)C1=O (stereo not given) [Ondansetron Hydrochloride] | 0.526 ± 0.11
O=c1[nH]c(=O)n([C@H]2C[C@H](O)[C@@H](CO)O2)cc1I [Idoxuridine] | 0.483 ± 0.064
CCOC(=O)C1=C(C)NC(C)=C(C(=O)OC)C1c1cccc(Cl)c1Cl (stereo not given) [Felodipine] | 0.0917 ± 0.0035
Oc1ccc(C2CNCCc3c2cc(O)c(O)c3Cl)cc1 (stereo not given) [Fenoldopam] | 0.355 ± 0.023
CCOc1ccc2nc(S(N)(=O)=O)sc2c1 [Ethoxzolamide] | 0.552 ± 0.11
CC(C)(C)NC[C@@H](O)COc1cccc2c1CCCC2=O [(+) -Levobunolol hydrochloride] | 0.546 ± 0.077
CC[C@@H]1C(=O)OC[C@@H]1Cc1cncn1C [Pilocarpine nitrate] | 0.674 ± 0.05
CN(C)CCCSC(=N)N [Dimaprit dihydrochloride] | 0.617 ± 0.017
CC(=O)OCC(=O)[C@@]12OC3(CCCC3)O[C@@H]1C[C@H]1[C@@H]3CCC4=CC(=O)C=C[C@]4(C)[C@@]3(F)[C@@H](O)C[C@@]12C [Amcinonide] | 0.462 ± 0.024
COc1cc(N)c(Cl)cc1C(=O)NC1CCN(CCCOc2ccc(F)cc2)CC1OC (stereo not given) [Cisapride] | 0.552 ± 0.1
Nc1ccc(S(=O)(=O)Nc2ncccn2)cc1 [Sulfadiazine] | 0.464 ± 0.054
CC(=O)O[C@]1(C(C)=O)CC[C@H]2[C@@H]3C=C(Cl)C4=CC(=O)[C@@H]5C[C@@H]5[C@]4(C)[C@H]3CC[C@@]21C [Cyproterone acetate] | 0.355 ± 0.17
CN1C(C(=O)Nc2ccccn2)=C(O)c2ccccc2S1(=O)=O [Piroxicam] | 0.4032 ± 0.0031
